Measurements as given in PubChem BioAssay (NCATS).
Inconclusive results are not listed. Unmarked numbers belong to inactive results. Calls come from the whole dose curve; as a rule, active = well fitted curve in the direction sought with a large enough effect; inconclusive = small, poorly fitted or top-dose-only effect, or another doubt; inactive = no such curve, though single readings can be large or run the other way.

Test: qHTS Assay for Identifying Gametocytocidal Compounds (AID 743244);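 note: actives lower the fluorescent signal which means gametocytes are killed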
Details: P. falciparum 3D7 stage III-V gametocytes, alamarBlue, 72 h; max response: hits give low values
Outline: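 In this qHTS viability screen, late-stage 3D7 gametocytes are incubated with compound for 72 h, then with alamarBlue for 24 h; reduced resorufin fluorescence marks killing.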
% is set by controls: 0 for no effect and ±100 for the full control effect.

Row | SMILES | max response
1 | CC1=C(C(=O)O)N2C(=O)[C@@H](NC(=O)[C@H](N)c3ccc(O)cc3)[C@H]2SC1 | 17.2%
2 | CN(C)CC/C=C1/c2ccccc2COc2ccc(CC(=O)O)cc21 | 3.04%
3 | Cc1ccc(Nc2c(F)cccc2Cl)c(CC(=O)O)c1 | 0.561%
